FBW7 act = human FBW7 E3 ligase activation, primary screen | AlphaScreen FBW7–phospho-cyclin E peptide binding, activator screen | AID 1259310 | Q969H0 | 0.13% of 650,000 active | normalized activity (activation), % at 26.1 µM; in the data active = normalized activity above about 1.9%;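 also: purified mutant Fbw7 with reduced substrate affinity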
Target sequence (Q969H0 whole entry, looked up): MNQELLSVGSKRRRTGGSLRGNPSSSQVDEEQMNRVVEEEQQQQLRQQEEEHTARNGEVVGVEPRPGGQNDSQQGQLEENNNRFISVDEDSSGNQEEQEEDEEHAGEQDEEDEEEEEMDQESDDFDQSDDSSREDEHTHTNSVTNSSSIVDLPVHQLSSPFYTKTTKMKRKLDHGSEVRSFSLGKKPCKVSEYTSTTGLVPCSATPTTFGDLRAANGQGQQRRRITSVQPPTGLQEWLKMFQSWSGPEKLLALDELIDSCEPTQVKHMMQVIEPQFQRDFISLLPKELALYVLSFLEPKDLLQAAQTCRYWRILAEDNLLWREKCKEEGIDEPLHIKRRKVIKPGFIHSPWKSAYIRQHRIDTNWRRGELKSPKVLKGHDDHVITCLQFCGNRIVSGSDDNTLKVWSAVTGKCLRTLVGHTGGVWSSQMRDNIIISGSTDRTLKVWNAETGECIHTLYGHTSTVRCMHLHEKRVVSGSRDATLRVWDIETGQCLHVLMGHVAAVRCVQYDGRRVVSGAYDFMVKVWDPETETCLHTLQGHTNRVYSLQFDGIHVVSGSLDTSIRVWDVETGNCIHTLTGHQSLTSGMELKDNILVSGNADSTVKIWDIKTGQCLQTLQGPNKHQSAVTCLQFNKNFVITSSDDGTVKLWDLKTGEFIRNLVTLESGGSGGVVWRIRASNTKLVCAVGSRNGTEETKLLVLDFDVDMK
TEAD-YAP inh = TEAD-YAP interaction inhibition. HEK-TIYL cells, TEAD-Gal4/YAP UAS-luciferase luminescence. inhibition, % at 9.12 µM. 1.4% of 640,000 active; in the data active = inhibition above about 32%;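 also: 0% = median of test compound wells and 100% = reference inhibitor wells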
GPR151 ag = human GPR151 activation; AID 1508602; 1% of 650,000 active; Q8TDV0; activation, % at 11.2 µM; PathHunter beta-arrestin GPR151 cells, luminescence; in the data active = activation above about 4.9%;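 also: 0% = median of compound wells and 100% = cells with positive control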
MITF primary = human MITF inhibition, primary screen. AlphaScreen MITF homodimerization, bead proximity signal. inhibition, % at 2.6 µM. 0.91% of 650,000 active; in the data active = inhibition above about 50%;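 also: 0% = vehicle wells with protein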
MITF confirm = human MITF inhibition, confirmation; shares compounds with MITF primary; AlphaScreen MITF homodimerization, biotin/His-MITF beads; inhibition, % at 2.6 µM; 16% of 4,700 active; AID 1259372;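 active = inhibition above a cutoff derived from the DMSO control wells, cut at about 28% in these data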;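 also: 0% = MITF dimer wells with DMSO only; inhibitors lower the bead chemiluminescence by keeping MITF from dimerizing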
AlphaScreen DR = optically interferes with AlphaScreen signal in dose response | shares compounds with MITF primary | AlphaScreen optical interference counterscreen, cell-free | IC50, µM | 6% of 480 active; call rule not given here
AlphaScreen intf2 = counter-screen: compounds optically interfering with AlphaScreen; shares compounds with MITF primary; LysRS AlphaScreen counterscreen, signal interference, triplicate; inhibition, % at 2.6 µM; 7.6% of 4,700 active; AID 1259376;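 active = inhibition above a cutoff derived from the DMSO control wells, cut at about 30% in these data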
Starred values were filed as active, the others as inactive; . = no result given. In the library only some 3.5% were active in any assay of this set; here they are far more common.

SMILES | FBW7 act | TEAD-YAP inh | GPR151 ag | MITF primary | MITF confirm | AlphaScreen intf2 | others
CC(C)(C)OC(=O)N1C(C(=O)O)CSC1c1cc2c(cc1[N+](=O)[O-])OCO2 (stereo not drawn) | 0 | -7 | 0 | 60* | 72* | -5 | AlphaScreen DR=>6.5
C=CCn1c(O)c(C2=c3cc(F)ccc3=NC2=O)sc1=S | 0 | -4 | -2 | -12 | . | .
CN1CCN(CC(=O)N(c2ccccc2)c2ccc(O)cc2)CC1 | 0 | -3 | 2 | 75* | 12 | 16
CN=C1SC(CC(=O)Nc2cccc(C(=O)O)c2)C(=O)N1C (stereo not drawn) | 0 | 10 | 3 | 53* | 36* | 9 | AlphaScreen DR=>6.5
O=S(=O)(O)c1cc(S(=O)(=O)O)c2cc(O)c(S(=O)(=O)O)cc2c1 | -1 | 7 | -1 | 60* | 67* | 14 | AlphaScreen DR=>6.5
CCOc1cc(CN2CCN(Cc3ccccc3C)CC2)ccc1OC | 0 | 2 | 1 | 52* | 2 | 15
Cc1cccc(NC(=O)c2ccc(CNc3c(N4CCCCC4)c(=O)c3=O)cc2)c1 | 0 | 4 | -1 | 2 | . | .
Cc1nc(NCCCN2CCOCC2)c2cc(-c3ccccc3)sc2n1 | 0 | -13 | 0 | 55* | 6 | 6
CC(C)OCCNC(=O)CCc1nnc(-c2ccc(-c3ccccc3)cc2)o1 | 0 | 13 | 1 | 10 | . | .
C=CCN1C(=Nc2cccnc2)SCC1(O)c1ccc(C)cc1 (stereo not drawn) | 0 | 25 | 0 | 15 | . | .
CCOC(=O)C1CCN(S(=O)(=O)c2cc(Cl)c(C)cc2OC)CC1 | 0 | -16 | 2 | -6 | . | .
O=C(Nc1ccc(N2CCOCC2)cc1)c1ccc2nc(-c3cccs3)sc2c1 | 0 | 1 | 1 | 55* | 57* | 5 | AlphaScreen DR=>7.8
CC(=O)c1ccc(OCCCCN2CCN(C)CC2)cc1 | 0 | -8 | 0 | 52* | 9 | 22
CCN(CC(=O)Nc1ccc(F)cc1Cl)CC(=O)NC(C)C | 0 | 0 | -1 | 5 | . | .
Cc1ccc(CN2CCN(C3CCCCC3)CC2)cc1 | 0 | -12 | -1 | 65* | 3 | 18
COc1ccc(CN2CCN(Cc3ccncc3)CC2)c(OC)c1OC | 0 | 10 | 0 | 62* | -2 | -1
COCCNc1nccn2c(-c3ccc(CO)cc3)cnc12 | 1 | -22 | -1 | 0 | . | .
Cc1cccc(NC(=O)CC(NCCO)C(=O)O)c1 (stereo not drawn) | 0 | -6 | 1 | -9 | . | .
CC(C)(C)C(NS(=O)(=O)c1cccc2nsnc12)C(=O)O (stereo not drawn) | 0 | 6 | 0 | 10 | . | .
O=S(=O)(NCc1ccncc1)c1ccc(F)cc1F | 0 | 4 | -1 | 14 | . | .
COc1ccccc1C1=NOC(C(=O)Nc2ccc(C(C)=O)cc2)C1 (stereo not drawn) | 0 | -15 | 0 | 4 | . | .
Cc1cc(C)c(OCCCNCCN(C)C)c(Br)c1 | -1 | 1 | 2 | 55* | 3 | 21
CS(=O)(=O)N1CCN(c2ccc([N+](=O)[O-])c(N3CCN(Cc4ccccc4)CC3)c2)CC1 | 0 | 10 | 0 | 83* | -5 | -3
COc1ccc2c(c1)C(C)CC(C)(C)N2C(=O)CNCCN1CCOCC1 (stereo not drawn) | 0 | 1 | 1 | 88* | 9 | 18
O=C(Cn1cnc2sc3c(c2c1=O)CCCC3)NCCC(=O)Nc1ccc2c(c1)OCCO2 | 0 | -4 | -1 | -17 | . | .
SMILES | FBW7 act | TEAD-YAP inh | GPR151 ag | MITF primary | MITF confirm | AlphaScreen intf2 | others
Cc1ccc(Nc2cc(C)c3ccccc3n2)cc1 | 0 | -53 | 1 | 22 | . | .
c1ccc(CN2CCC(N3CCN(C4CCN(Cc5ccccc5)CC4)CC3)CC2)cc1 | 0 | 16 | 0 | 21 | . | .
CCCCCCCC(=O)NNC(=O)c1ccc(Cl)cc1 | 0 | -4 | 0 | 9 | . | .
COC(C)(C)CNC(=O)C1CCN(C2CCN(Cc3cccc(C)n3)CC2)CC1 | 0 | 10 | 0 | 81* | 73* | 4 | AlphaScreen DR=>6.5
Cc1ccc(C)c(Cn2c(NCCNC(=O)C3CCC3)nc3c2c(=O)n(C)c(=O)n3C)c1 | 0 | 8 | 0 | 73* | 4 | 13
CCCCNC(=O)CSc1nnc(-c2cccnc2)n1-c1ccccc1OC | 0 | 10 | 0 | 4 | . | .
CCc1ccccc1OCCN1CCN(CC)CC1 | 0 | -4 | 1 | 77* | 12 | 13
Fc1ccccc1CNC1CCN(Cc2ccccc2)CC1 | 0 | 0 | 0 | 51* | -12 | 0
O=C(CC(NCc1ccccn1)C(=O)O)Nc1ccccc1Cl (stereo not drawn) | 0 | -2 | 0 | 104* | 89* | 100*
NC(=O)c1ccccc1Nc1ccnc(Nc2ccc(N3CCOCC3)cc2)c1 | 0 | 27 | 0 | -5 | . | .

Compound activity (PubChem BioAssay)
